# Source: the supplement of paper PMC8728848
# This is one part of a sample in which the strongest signals are shown more often than they occur.
# B1: GS13686A-pdi-553-26-553 (Parabacteroides distasonis) (protein)
# chain: NENPDKPTDDVNYNMNEPRLASTLRGGLIIEGNVEQRLKPLQIDFYSQMTVDGGGWGTKNYIQDDEWNNLVWEEYLKQIASINIVIRSLTEKDKDAYANTIAFARIWRVYVHTLAADKFGPMPFPAYEIVEANPPYKSLKDIYDEYFRELDAAINGFNDSAQPIFSDAGIDLIYKNDVSKWKRFANSLRLRLAVRLTEVDQEKCIAEANAAISSPAGLISDKADNAYMPPKADGSWGQDYNYTMFQITWSGPICMSKSVEKLVTNIGGVAWPQGVVNQTSGVAVSSVHPEKVDPRAPKIFQPGIENGDWKGLVYGPKAEEANTGIYQSKQCAELGFIIKDGYPYKSRPYDLFLSEEVHFLKAELYARGFIAGDAKSEYEAGVRASFATWGVTSEVDDYLTSTEKNEAGTSARYDDQQGAGNTALEKIITQKYIAGIPDLAQEGWNDKRRLNLPRLDVAVYRDQAVYNNNDKDILKSANFIKRMRYPTKESLINATEYEKGKSMLGGKGDIVSTPLWWDKNSNYCTSSK
# What was measured:
# Experiment in all cases: glycan array binding signal (z-score within array); higher = stronger binding
# Settings in all cases: glycan notation: IUPAC condensed, linker removed
# [1] = target: Fuc(a1-2)Gal(b1-3)GlcNAc(b1-2)Man(a1-3)[Fuc(a1-2)Gal(b1-3)GlcNAc(b1-2)Man(a1-6)]Man(b1-4)GlcNAc(b1-4)GlcNAc
# Method in brief: (§1)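 Negative Z-scores can be read as non-binding. The Z-score is calculated within each array and then averaged across arrays of one protein sequence at different concentrations or buffers and across linkers. Arrays, 3228 in all, were curated from the Consortium for Functional Glycomics database and kept only where the protein sequence was available.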
# Fuc(a1-2)Gal(b1-4)Glc = target: Fuc(a1-2)Gal(b1-4)Glc
# Method in brief: as §1
# Fuc(a1-2)Gal(b1-4)Glc6S = target: Fuc(a1-2)Gal(b1-4)Glc6S
# Method in brief: as §1
# Fuc(a1-2)Gal6S(b1-4)Glc = target: Fuc(a1-2)Gal6S(b1-4)Glc
# Method in brief: as §1
# [2] = target: Fuc(a1-2)[Gal(a1-3)]Gal(b1-4)GlcNAc(b1-3)[Fuc(a1-2)[Gal(a1-3)]Gal(b1-4)GlcNAc(b1-6)]GalNAc
# Method in brief: as §1
# [3] = target: Fuc(a1-2)[Gal(a1-3)]Gal(b1-4)GlcNAc(b1-6)GalNAc
# Method in brief: as §1
# [4] = target: Fuc(a1-2)[GalNAc(a1-3)]Gal(b1-3)GalNAc(b1-3)Gal(a1-4)Gal(b1-4)Glc
# Method in brief: as §1
# [5] = target: Fuc(a1-2)[GalNAc(a1-3)]Gal(b1-4)GlcNAc(b1-2)Man(a1-3)[Fuc(a1-2)[GalNAc(a1-3)]Gal(b1-4)GlcNAc(b1-2)Man(a1-6)]Man(b1-4)GlcNAc(b1-4)[Fuc(a1-6)]GlcNAc
# Method in brief: as §1
# [6] = target: Fuc(a1-2)[GalNAc(a1-3)]Gal(b1-4)GlcNAc(b1-3)Gal(b1-4)GlcNAc
# Method in brief: as §1
# [7] = target: Fuc(a1-2)[GalNAc(a1-3)]Gal(b1-4)GlcNAc(b1-3)Gal(b1-4)GlcNAc(b1-3)Gal(b1-4)GlcNAc
# Method in brief: as §1
# [8] = target: Fuc(a1-2)[GalNAc(a1-3)]Gal(b1-4)GlcNAc(b1-6)GalNAc
# Method in brief: as §1
# [9] = target: Fuc(a1-2)[GalNAc(a1-4)]Gal(b1-4)GlcNAc
# Method in brief: as §1
# [10] = target: Fuc(a1-3)[Gal(b1-4)]GlcNAc(b1-2)Man
# Method in brief: as §1
# [11] = target: Fuc(a1-3)[Gal(b1-4)]GlcNAc(b1-3)Gal(b1-4)[Fuc(a1-3)]GlcNAc(b1-3)Gal(b1-4)[Fuc(a1-3)]GlcNAc
# Method in brief: as §1
# [12] = target: Fuc(a1-3)[Gal(b1-4)]GlcNAc6S
# Method in brief: as §1
# Gal(a1-6)Glc = target: Gal(a1-6)Glc
# Method in brief: as §1
# Gal(b1-3)GalNAc = target: Gal(b1-3)GalNAc
# Method in brief: as §1
# [13] = target: Gal(b1-3)GlcNAc(b1-2)[Gal(b1-3)GlcNAc(b1-6)]Man(a1-6)[Gal(b1-3)GlcNAc(b1-2)Man(a1-3)]Man(b1-4)GlcNAc(b1-4)GlcNAc
# Method in brief: as §1
# [14] = target: Gal(b1-3)GlcNAc(b1-3)Gal(b1-4)Glc
# Method in brief: as §1
# [15] = target: Gal(b1-3)GlcNAc(b1-3)Gal(b1-4)GlcNAc(b1-2)[Gal(b1-3)GlcNAc(b1-3)Gal(b1-4)GlcNAc(b1-6)]Man(a1-6)[Gal(b1-3)GlcNAc(b1-3)Gal(b1-4)GlcNAc(b1-2)Man(a1-3)]Man(b1-4)GlcNAc(b1-4)[Fuc(a1-6)]GlcNAc
# Method in brief: as §1
# [16] = target: Gal(b1-3)GlcNAc(b1-6)GalNAc
# Method in brief: as §1
# [17] = target: Gal(b1-3)[Neu5Ac(b2-6)]GalNAc
# Method in brief: as §1
# [18] = target: Gal(b1-4)GlcNAc(b1-2)Man(a1-3)[Gal(b1-4)GlcNAc(b1-2)Man(a1-6)][GlcNAc(b1-4)]Man(b1-4)GlcNAc(b1-4)[Fuc(a1-6)]GlcNAc
# Method in brief: as §1
# [19] = target: Gal(b1-4)GlcNAc(b1-2)Man(a1-6)[GlcNAc(b1-2)Man(a1-3)]Man(b1-4)GlcNAc(b1-4)GlcNAc
# Method in brief: as §1
# [20] = target: Gal(b1-4)GlcNAc(b1-2)Man(a1-6)[Man(a1-3)]Man(b1-4)GlcNAc(b1-4)GlcNAc
# Method in brief: as §1
# [21] = target: Gal(b1-4)GlcNAc(b1-2)[Gal(b1-4)GlcNAc(b1-4)]Man(a1-3)[Gal(b1-4)GlcNAc(b1-2)[Gal(b1-4)GlcNAc(b1-6)]Man(a1-6)]Man(b1-4)GlcNAc(b1-4)GlcNAc
# Method in brief: as §1
# [22] = target: Gal(b1-4)GlcNAc(b1-3)Gal(b1-3)GlcNAc
# Method in brief: as §1
# [23] = target: Gal(b1-4)GlcNAc(b1-3)Gal(b1-4)GlcNAc(b1-3)Gal(b1-4)GlcNAc(b1-2)Man(a1-3)[Gal(b1-4)GlcNAc(b1-3)Gal(b1-4)GlcNAc(b1-3)Gal(b1-4)GlcNAc(b1-2)Man(a1-6)]Man(b1-4)GlcNAc(b1-4)GlcNAc
# Method in brief: as §1
# [24] = target: Gal(b1-4)GlcNAc(b1-6)GalNAc
# Method in brief: as §1
binder,measurement,setting,value
B1,glycan array binding signal (z-score),[1],0.144
same,glycan array binding signal (z-score),Fuc(a1-2)Gal(b1-4)Glc,-0.076
same,glycan array binding signal (z-score),Fuc(a1-2)Gal(b1-4)Glc6S,0.03
same,glycan array binding signal (z-score),Fuc(a1-2)Gal6S(b1-4)Glc,-0.226
same,glycan array binding signal (z-score),[2],0.003
same,glycan array binding signal (z-score),[3],0.081
same,glycan array binding signal (z-score),[4],-0.124
same,glycan array binding signal (z-score),[5],0.023
same,glycan array binding signal (z-score),[6],0.224
same,glycan array binding signal (z-score),[7],0.041
same,glycan array binding signal (z-score),[8],-0.281
same,glycan array binding signal (z-score),[9],1.95
same,glycan array binding signal (z-score),[10],-0.253
same,glycan array binding signal (z-score),[11],-0.035
same,glycan array binding signal (z-score),[12],-0.276
same,glycan array binding signal (z-score),Gal(a1-6)Glc,0.108
same,glycan array binding signal (z-score),Gal(b1-3)GalNAc,0.011
same,glycan array binding signal (z-score),[13],0.046
same,glycan array binding signal (z-score),[14],-0.082
same,glycan array binding signal (z-score),[15],1.83
same,glycan array binding signal (z-score),[16],1.97
same,glycan array binding signal (z-score),[17],1.03
same,glycan array binding signal (z-score),[18],1.35
same,glycan array binding signal (z-score),[19],0.027
same,glycan array binding signal (z-score),[20],-0.04
same,glycan array binding signal (z-score),[21],2.01
same,glycan array binding signal (z-score),[22],-0.133
same,glycan array binding signal (z-score),[23],0.45
same,glycan array binding signal (z-score),[24],-0.056
